According to PubChem BioAssay (EPA / NIEHS):
Calls of active or inactive are those of the source. The calls were made as follows: active = hit-call score of the fitted dose curve at least 0.9, where 1 is the maximum; inactive = score below 0.9.

Molecular target: Paired box protein Pax-6 (Homo sapiens) (UniProt P26367)
Assay: ATG_Pax6_CIS: Attagene CIS-FACTORIAL HepG2 Assay for human Paired Box 6 (PAX6) (AID 2282956)
Conditions: HepG2 CIS-FACTORIAL PAX6 reporter transcription, RNA readout; actives raise or lower the signal
Experimental: ATG_CIS is a cell-based, multiplexed-readout assay that uses HepG2, a human liver cell line, with measurements taken at 24 hours after chemical dosing in a 24-well plate.ATG_Pax6_CIS is one of 52 assay component(s) measured or calculated from the ATG_CIS assay. It is designed to make measurements of mRNA induction, a form of inducible reporter, as detected with fluorescence intensity signals by Reverse transcription polymerase chain reaction (RT-PCR) and Capillary electrophoresis technology.Data from the assay component ATG_Pax6_CIS was analyzed into 1 assay endpoint. This assay endpoint, ATG_Pax6_CIS, was analyzed with bidirectional fitting relative to DMSO as the negative control and baseline of activity. Using a type of inducible reporter, measures of mRNA for gain or loss-of-signal activity can be used to understand the reporter gene at the transcription factor-level as they relate to the gene PAX6. Furthermore, this assay endpoint can be referred to as a primary readout, because this assay has produced multiple assay endpoints where this one serves a reporter gene function. To generalize the intended target to other relatable targets, this assay endpoint is annotated to the dna binding intended target family, where the subfamily is paired box protein.
Human liver HepG2 cells are transiently transfected with multiple reporter transcription units (MRTUs) in 6-well plates using FuGene 6 reagent (Roche; 3 ml FuGene/1 mg DNA). The MRTU constructs are regulated by a cis-regulating element (promoter). […] A major difference between the CIS and TRANS system is that in CIS activities of endogenous TFs are measured, whereas the TRANS assay evaluates changes in activities of exogenous, chimeric NR-Gal4 proteins. […] At the end of 24 hour incubation, total RNA was isolated using TriZol reagent (Invitrogen). The isolated RNA is then reverse-transcribed using oligo(dT) primer and Mo-MLV reverse transcriptase (Invitrogen) with DNAse I (Ambion) treatment for 30 min. The one-tenth of the produced cDNA was amplified by PCR using Taq DNA polymerase (Invitrogen) and two reporter sequence-specific primers. The PCR products were fluorescently labeled by primer extension with 6-arboxyfluorescein (6-FAM) 5'-labeled reporter sequence-specific primer (2 min at 95 C, 20 s at 68 C and 10 min at 72 C) and these products were digested with 5U of HpaI (New England Biolabs) for 2h at 37 C. The fragments were purified using Qiaquick PCR columns (Qiagen), analyzed on an ABI 3130xL genetic analyzer (Applied Biosystems) with peak positions identified by using a set of X-rhodamine (ROX)-labeled MapMarker1000 molecular weight standards (BioVentures). The raw capillary electrophoresis data was processed using Attagraph software (Attagene).

Paired box protein Pax-6 (Homo sapiens), sequence (P26367 whole entry, looked up): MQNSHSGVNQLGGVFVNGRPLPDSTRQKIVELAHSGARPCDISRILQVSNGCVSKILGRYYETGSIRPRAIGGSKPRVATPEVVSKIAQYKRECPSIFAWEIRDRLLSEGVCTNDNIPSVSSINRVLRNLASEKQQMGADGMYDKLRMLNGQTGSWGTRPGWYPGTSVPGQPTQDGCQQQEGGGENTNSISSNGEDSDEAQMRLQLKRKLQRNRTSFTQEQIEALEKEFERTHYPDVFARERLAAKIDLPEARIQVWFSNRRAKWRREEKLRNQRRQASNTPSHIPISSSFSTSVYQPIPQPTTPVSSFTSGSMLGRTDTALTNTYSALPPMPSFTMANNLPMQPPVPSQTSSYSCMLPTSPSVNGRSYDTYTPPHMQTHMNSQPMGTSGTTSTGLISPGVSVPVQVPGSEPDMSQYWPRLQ

SMILES	outcome	AC50
O=C(O)C(Br)Br	inactive	–
O=c1c2ccccc2c(=O)c2c1cc(Cl)c1[nH]c3c([nH]c12)c(Cl)cc1c(=O)c2ccccc2c(=O)c13	inactive	–
CC(=O)c1cc2c(cc1C)C(C)(C)C(C)CC2(C)C (stereo not given)	–	100 µM (active)
CCC(Br)(CC)C(=O)NC(N)=O	inactive	–
O=S(=O)(O)OOS(=O)(=O)O	inactive	–
CNC(=O)Oc1cc(C)c(SC)c(C)c1	inactive	–
NNc1ccccc1	inactive	–
CN(C)C(=O)C(c1ccccc1)c1ccccc1	inactive	–
S=c1[nH]c2ccccc2[nH]1	inactive	–
COC(=O)COc1ccc(Cl)cc1Cl	inactive	–
Nc1c(Cl)c(Cl)c(Cl)c(Cl)c1Cl	inactive	–
O=C1Nc2ccc(Cl)cc2C(c2ccccc2)=NC1O (stereo not given)	inactive	–
CCC(C)(C)O	inactive	–
C=COCCCl	inactive	–
O=c1[nH]c(Cl)c(Cl)cc1Cl	inactive	–
CCOC(=O)C1OC1(C)c1ccccc1 (stereo not given)	inactive	–
O=[N+]([O-])c1cc(C(F)(F)F)c(Cl)c([N+](=O)[O-])c1Cl	–	2.77 µM (active)
CN(C)CCC#N	inactive	–
c1cc(OCC2CO2)ccc1Cc1ccc(OCC2CO2)cc1 (stereo not given)	–	33.4 µM (active)
CCc1cc(C)cc(CC)c1-c1c(OC(=O)C(C)(C)C)n2n(c1=O)CCOCC2	inactive	–

SMILES	outcome	AC50
O=C(CCN1CC1)OCC(CO)(COC(=O)CCN1CC1)COC(=O)CCN1CC1	inactive	–
Cc1ccccc1CCl	inactive	–
CN(N=O)c1ccccc1	inactive	–
CC(C)c1ccc(O)cc1	inactive	–
[CH3][Sn]([Cl])([Cl])[Cl]	inactive	–
CC(C)[C@@H](C(=O)O[C@@H](C#N)c1cccc(Oc2ccccc2)c1)c1ccc(Cl)cc1	inactive	–
O=C(O)COc1ccccc1	inactive	–
Cc1cc(C)c(C2=C(OC(=O)CC(C)(C)C)C3(CCCC3)OC2=O)c(C)c1	–	104 µM (active)
C=CC(=O)OCC(CC)CCCC (stereo not given)	inactive	–
[Cl][Sb]([Cl])[Cl]	–	133 µM (active)
O=S(=O)(c1ccccc1)c1ccccc1	inactive	–
C=Cc1cccc(CCl)c1	inactive	–
C#CC1(O)CCCCC1	inactive	–
Nc1ccccc1C(=O)Oc1ccc2ccccc2c1	–	46.9 µM (active)
ClC1=C(Cl)[C@]2(Cl)[C@@H]3[C@@H](Cl)[C@H](Cl)C[C@@H]3[C@@]1(Cl)C2(Cl)Cl	inactive	–
CCOC(=O)NC(=S)Nc1ccccc1NC(=S)NC(=O)OCC	inactive	–
CNC(=N[N+](=O)[O-])NCC1CCOC1 (stereo not given)	inactive	–
Cc1ccc(OP(=O)(Oc2ccc(C)cc2)Oc2ccc(C)cc2)cc1 (tested in a mixture with another compound)	inactive	–
[Cl-].[Cl-].[Cl-].[Yb+3]	inactive	–
C=CC(=O)OCCCCOC(=O)C=C	–	52.4 µM (active)
